# From PubChem
# PfHsp90 set2 = inhibits growth of yeast expressing Plasmodium falciparum Hsp90 | actives 0.32% (n = 310,000) | S. cerevisiae expressing PfHsp90, BacTiter-Glo ATP, 48 h; yeast lacking PDR1 and PDR3 efflux regulators | inhibition, % at 9.4 µM;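 active = every replicate shows inhibition above about 80%, whatever the replicate mean, limit read from the data; inconclusive = mean inhibition reaches the set limit but some replicate falls short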;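 also: 0% = DMSO neutral controls and 100% = 20 µM radicicol positive controls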
# tim10-1 inh = inhibits growth of tim10-1 mutant yeast; inhibition, % at 20 µM; actives 2.2% (n = 330,000); S. cerevisiae tim10-1 ts strain growth, BacTiter-Glo, 24 h;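 active = inhibition of at least 40%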;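 also: mutant grown at 25 °C; 0% = DMSO wells with yeast and 100% = wells holding no yeast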
# NLRP3 yeast inh = blocks the NALP3 inflammasome reconstituted in yeast; Yeast reconstituted NLRP3/ASC/caspase-1, beta-gal luminescence, 24 h; inhibition, % at 10 µM; AID 2825; actives 0.39% (n = 330,000);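 active = inhibition of 50% or more; inactive = inhibition below 50%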;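 also: plate controls were induced DMSO wells for no effect and uninduced yeast grown without galactose for full effect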
# tim23-1 inh = growth inhibitors of tim23-1 mutant yeast; S. cerevisiae tim23-1 growth, BacTiter-Glo luminescence, 24 h; inhibition, % at 20 µM; actives 1.3% (n = 330,000);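 active = growth inhibition of the mutant yeast at or above 50%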;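 also: temperature-sensitive mutant grown at 25 °C; plate controls were DMSO-treated mutant yeast for no effect and medium wells lacking yeast for full effect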
# TIM10 inh = TIM10 yeast growth inhibition. inhibition, % at 10 µM. actives 1.4% (n = 330,000). S. cerevisiae TIM10 strain growth, BacTiter-Glo luminescence, 24 h;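 active = inhibition of 40% or more at the single tested concentration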;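 also: wild-type TIM10 isogenic control strain grown at permissive 25 °C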
# SKKanGAS inh = SKKanGAS growth inhibition. S. pyogenes SKKanGAS, kanamycin growth, BacTiter-Glo, 6 h. inhibition, % at 7.5 µM. actives 1.3% (n = 300,000). AID 1662;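 active = mean replicate score, as percent of positive control median, at least 50; inconclusive = mean below 50 but one replicate at or above 50; inactive = mean and every replicate below 50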;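 also: strain carries kanamycin resistance gene driven by streptokinase promoter and grows in 40 µg/ml kanamycin; loss of luminescence reflects streptokinase promoter inhibition or plain growth inhibition; 0% = median of DMSO wells and 100% = positive control at its reference dose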
# * marks the source's active call; other numbers are inactive results; ? = inconclusive; · = not tested or not shown; ! = not active in a repeat. Sampled rows, rich in hits. Any-hit rate of the full collection: about 4.6%.
SMILES,PfHsp90 set2,tim10-1 inh,NLRP3 yeast inh,tim23-1 inh,TIM10 inh,SKKanGAS inh
COc1ccccc1OCCNC(=O)c1ccc(Br)cc1,97*,-30,31,-27,-58,-9
S=c1[nH]nc(-c2ccccc2)n1Cc1ccccc1,-11,39,18,7,29,1
CCCCn1c(NC(=O)C2CCCCC2)nc2ccccc21,-12,26,14,33,17,97*
CN(C)c1ccc(/C=N/n2c(COc3ccccc3)n[nH]c2=S)cc1,-9,3,19,20,13,1
CC(=O)Nc1ccc(C2C(=O)c3ccccc3C2=O)cc1,-16,3,8,22,7,51*
O=C(N/N=C/c1c[nH]c2ccccc12)c1sc2ccccc2c1Cl,·,-24,27,39,25,-4
O=C1NC(=O)C(=Cc2ccc(Cl)cc2Cl)S1,-126,·,·,·,·,·
CCOc1ccc(CN(C)C(=O)c2ccc(NC(=O)CC3SC(N4CCCC4)=NC3=O)cc2)cc1 (centres undefined),0,3,-7,-3,18,-8
O=C(Nc1ccc(Cl)cc1)C1C2CCCCC21 (centres undefined),11,7,7,11,-6,1
O=C(NCC1CCCCC1)c1ccc([N+](=O)[O-])cc1,6,8,24,18,-1,-12
Cc1ccc(C(=O)NC(=S)N(C)C2CCCCC2)cc1Br,·,25,38,8,19,85*
O=C(NC1CCCCC1)NC1C2CC3CC(C2)CC1C3 (centres undefined),-23,26,20,28,16,54*
CCOC(=O)C1CCN(c2c([N+](=O)[O-])c(C(Cl)Cl)nn2-c2ccccc2)CC1,-2,30,9,43,34,-11
O=C(Nc1ccccc1)c1cc(-n2cnnc2)ccc1Cl,-10,4,9,-12,5,-3
O=C(Cc1c(F)cccc1Cl)N1CCN(S(=O)(=O)c2cccs2)CC1,-16,-14,4,-6,4,·
C=CC1=C(C(=O)O)N2C(=O)C(NC(=O)Cc3ccccc3)C2SC1 (centres undefined),2,13,-20,21,18,95*
CN(C)CCCn1c(NC(=O)C2CCCCC2)nc2ccccc21,5,-12,12,-9,-15,-1
COc1cccc(COCC(O)Cn2cnc3cc(C)c(C)cc32)c1 (centres undefined),-6,12,3,8,-6,-2
O=C1C=C(c2cccs2)C[C@H](c2ccccc2)[C@H]1n1nnc([N+](=O)[O-])n1,92*,-38,4,-64,8,22
COc1cc(SC)ccc1C(=O)Nc1cccc(C2OCCCO2)c1,0,6,16,31,8,-15
O=S(=O)(c1ccc2c(c1)oc1ccccc12)N1CCOCC1,·,7,20,15,14,-3
O=C(Nc1nc2ccc(F)cc2s1)c1ccccn1,·,35,31,41,-7,98*
C/C(CC(=O)Nc1ccc(Cl)c(C(F)(F)F)c1)=N\NC(=O)c1cccc(O)c1,-27,35,7,42,31,-4
Cc1occc(=O)c1OCc1ccc(Cl)cc1Cl,1,-12,14,-12,-17,0
Cc1cc(NC(=O)c2ccc(C)s2)n(-c2nc3ccccc3[nH]2)n1,-37,13,14,-3,29,52*
SMILES,PfHsp90 set2,tim10-1 inh,NLRP3 yeast inh,tim23-1 inh,TIM10 inh,SKKanGAS inh
COc1cc([N+](=O)[O-])cc(/C=N/NC(=O)C(O)(c2ccccc2)c2ccccc2)c1O,-23,11,24,36,-3,98*
O=C1c2ccccc2C(=O)C1(O)O,·,-15,7,-11,1,·
Fc1ccc(-[n+]2nc(Nc3ccccc3)sc2-c2c3ccccc3cc3ccccc23)cc1,-8,37,19,29,21,57*
COc1ccc(C(=O)Nc2nnc(C3=COCCO3)o2)cc1,-28,25,10,16,22,26
COc1ccc(C2=NN(CN3C(=O)C(=O)c4ccccc43)C(c3ccc(OC)cc3)C2)cc1 (centres undefined),-7,25,28,24,3,0
O=C(Nc1nc(-c2nc3ccccc3s2)cs1)C1COc2ccccc2O1 (centres undefined),2,5,18,3,11,76*
O=c1ccc(N=Nc2ccccc2)ccc1O,125*,·,·,·,·,91*
CN1CCN(C(c2ccccn2)c2cc(Cl)c3cccnc3c2O)CC1 (centres undefined),103*,-23,37,34,-38,19
COc1ccc(-c2nn(-c3ccccc3)cc2/C=C2/SC(=S)N(CCC(=O)O)C2=O)cc1,5,10,9,25,20,83*
Cc1cnc(NC(=O)c2cc3c(C)nn(Cc4ccccc4Cl)c3s2)s1,-15,2,11,-9,-33,54*
N#Cc1c(-c2ccccc2)c(-c2ccccc2)nn(CC(=O)NNC(=O)Nc2ccc(Cl)c(Cl)c2)c1=O,-15,23,11,19,14,62*
Cc1nc(N)sc1-c1csc(N(C)c2ccc(O)cc2)n1,-1,26,7,13,11,64*
CCCCn1c(N)c(N(CC(C)C)C(=O)c2c(-c3ccccc3)noc2C)c(=O)[nH]c1=O,-20,-9,9,4,7,·
CCCCc1c(C)nn(-c2nnc3c4ccccc4n(CC)c3n2)c1C,-34,39,9,30,26,76*
Cc1cc(-c2onc(C)c2C(=O)Oc2ccc(Cl)cc2)no1,7,24,1,37,19,0
COc1ccc(-c2c(C#N)c(N)nc3sc(C(=O)c4ccccc4)c(N)c23)cc1,6,·,·,·,·,53*
N/C(=N\OC(=O)c1ccco1)c1ccccc1,-17,14,9,21,9,-26
CC(C)(C)c1nn(-c2ccccc2)c2nc(Cl)c(C=O)cc12,37,13,3,27,10,-6
O=C(Nc1cccc([N+](=O)[O-])c1)c1cccc(C(=O)Nc2cccc([N+](=O)[O-])c2)c1,-5,-31,5,-10,21,5
O=C(O)c1cc(S(=O)(=O)Nc2ccc3cn[nH]c3c2)ccc1Cl,7,7,10,13,-2,·
CC(C)(C)c1ccc(Oc2cccc(C3CC(=O)C(C4NCCc5ccccc54)C(=O)C3n3cncn3)c2)cc1 (centres undefined),3,7,-11,10,22,96*
